Test results as given in PubChem BioAssay (NCATS).
Inconclusive results are not listed. Activity calls are given as the source filed them. Calls follow the shape of the dose curve; as a rule, active = well fitted curve in the direction sought with a large enough effect; inconclusive = small, poorly fitted or top-dose-only effect, or another doubt; inactive = no such curve, though single readings can be large; an effect the other way counts as inactive or inconclusive.

Columns and labels:
[1] = tested on: NIH3T3; assay: Cytotoxic Profiling of Annotated Libraries Using Quantitative High-Throughput Screening (AID 1296008); conditions: Five cell lines viability, CellTiter-Glo ATP luminescence, 48-72 h; max response: stronger effect = lower value; also: nearly all actives have a fitted effect of over 60% in size
Method in brief: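 Cytotoxicity was measured as CellTiter-Glo ATP luminescence, read after 10 min at room temperature. Compound treatment of the cells lasted 48 or 72 hr at 37 degrees Celsius in a qHTS format.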

[2] = tested on: MCC-13; assay: qHTS assay to identify novel small-molecules to repurpose for Merkel cell carcinoma treatment (AID 1296009); conditions: MCC and control cell lines, CellTiter-Glo viability, 72 h; series mostly up to 46 µM; also: nearly all actives have a fitted effect of over 60% in size
Method in brief: (§1)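 After compound transfer in DMSO, plates were kept 72 hr at 37 degree celsius. Luminescent ATP signal from CellTiter-Glo served as viability measure, normalized against DMSO and no-cell controls.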

[3] = tested on: MKL-1; assay: as above; conditions: MCC and control cell lines, CellTiter-Glo viability, 72 h; series mostly up to 46 µM
Method in brief: as §1

[4] = tested on: MKL-2; assay: as above; conditions: MCC and control cell lines, CellTiter-Glo viability, 72 h; series mostly up to 46 µM
Method in brief: as §1

[5] = tested on: UISO; assay: as above; conditions: MCC and control cell lines, CellTiter-Glo viability, 72 h; series mostly up to 46 µM
Method in brief: as §1

[6] = tested on: WaGa; assay: as above; conditions: MCC and control cell lines, CellTiter-Glo viability, 72 h; series mostly up to 46 µM
Method in brief: as §1

[7] = tested on: C33A; assay: Primary qHTS to identify gynecologic anti-cancer compounds using libraries of approved drugs and bioactive compounds (AID 1345084); conditions: Gynecologic cancer cell panel viability, ATPlite luminescence, 48 h; series mostly up to 57.5 µM; also: nearly all actives have a fitted effect of over 55% in size
Method in brief: (§2)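 Luminescence from the ATPlite ATP-monitoring reagent indicates viable cell number; lower signal means cytotoxicity. Cells received compound 16 h after seeding and were exposed for 48 h across five concentrations.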

[8] = tested on: CAOV3; assay: as above; conditions: Gynecologic cancer cell panel viability, ATPlite luminescence, 48 h; series mostly up to 57.5 µM
Method in brief: as §2

[9] = tested on: CASKI; assay: as above; conditions: Gynecologic cancer cell panel viability, ATPlite luminescence, 48 h; series mostly up to 57.5 µM
Method in brief: as §2

[10] = tested on: Es-2; assay: as above; conditions: Gynecologic cancer cell panel viability, ATPlite luminescence, 48 h; series mostly up to 57.5 µM
Method in brief: as §2

[11] = tested on: HeLa; assay: as above; conditions: Gynecologic cancer cell panel viability, ATPlite luminescence, 48 h; series mostly up to 57.5 µM
Method in brief: as §2

[12] = tested on: Hek293T; assay: as above; conditions: Gynecologic cancer cell panel viability, ATPlite luminescence, 48 h, control line for the selectivity index; series mostly up to 57.5 µM
Method in brief: as §2

[13] = tested on: JEG-3; assay: as above; conditions: Gynecologic cancer cell panel viability, ATPlite luminescence, 48 h; series mostly up to 57.5 µM
Method in brief: as §2

[14] = tested on: OV90; assay: as above; conditions: Gynecologic cancer cell panel viability, ATPlite luminescence, 48 h; series mostly up to 57.5 µM
Method in brief: as §2

[15] = tested on: PA-1; assay: as above; conditions: Gynecologic cancer cell panel viability, ATPlite luminescence, 48 h; series mostly up to 57.5 µM
Method in brief: as §2

[16] = tested on: SKOV3; assay: as above; conditions: Gynecologic cancer cell panel viability, ATPlite luminescence, 48 h; series mostly up to 57.5 µM
Method in brief: as §2

[17] = tested on: MCC-26; assay: qHTS assay to identify novel small-molecules to repurpose for Merkel cell carcinoma treatment (AID 1296009); conditions: MCC and control cell lines, CellTiter-Glo viability, 72 h; series mostly up to 46 µM; also: nearly all actives have a fitted effect of over 60% in size
Method in brief: as §1

[18] = tested on: NIH3T3; assay: as above; conditions: MCC and control cell lines, CellTiter-Glo viability, 72 h; at 44.8 µM (top of the series) unless noted
Method in brief: as §1

[19] = tested on: HEK293T; assay: as above; conditions: MCC and control cell lines, CellTiter-Glo viability, 72 h; at 44.8 µM (top of the series) unless noted
Method in brief: as §1
% is scaled to controls: 0 for no effect and ±100 for the full control effect; potency is read from the fitted curve at half-maximal effect.

c1ccc2sc(SSc3nc4ccccc4s3)nc2c1
inactive: max response [1] 3.25% | Potency [2] | Potency [3] | Potency [4] | Potency [5] | Potency [6] | Potency [7] | Potency [8] | Potency [9] | Potency [10] | Potency [11] | Potency [12] | Potency [13] | Potency [14] | Potency [15] | Potency [16]

CCCCC1C(=O)N(c2ccccc2)N(c2ccc(O)cc2)C1=O (stereo not drawn)
inactive: Potency [9] | Potency [11] | Potency [13]
active: Potency [1] 15 µM | Potency [2] 9.44 µM | Potency [3] 1.5 µM | Potency [4] 0.596 µM | Potency [5] 6.68 µM | Potency [6] 2.99 µM

Cc1c(Nc2ncccc2C(=O)O)cccc1C(F)(F)F
inactive: max response [1] -21.5% | Potency [2] | Potency [17] | Potency [3] | Potency [4] | Potency [5] | Potency [6] | Potency [7] | Potency [8] | Potency [9] | Potency [10] | Potency [11] | Potency [12] | Potency [13] | Potency [14] | Potency [15] | Potency [16]

O=C(O)Cc1cccc(-c2cc(CCCCCCc3ccc(O[C@H]4O[C@H](CO)[C@@H](O)[C@H](O)[C@@H]4O)c(-c4cccc(CC(=O)O)c4)c3)ccc2O[C@H]2O[C@H](CO)[C@@H](O)[C@H](O)[C@@H]2O)c1
inactive: max response [1] 2.37% | activity change, negative = cytotoxicity [2] 9.04% [at 0.597 µM] | activity change, negative = cytotoxicity [3] 6.03% [at 0.597 µM] | activity change, negative = cytotoxicity [4] 5.84% [at 0.597 µM] | activity change, negative = cytotoxicity [5] 19.7% [at 0.597 µM] | activity change, negative = cytotoxicity [6] 8.43% [at 0.597 µM] | activity change, negative = cytotoxicity [7] -0.854% [at 0.462 µM] | activity change, negative = cytotoxicity [8] 12.9% [at 0.462 µM] | activity change, negative = cytotoxicity [9] -1.06% [at 0.462 µM] | activity change, negative = cytotoxicity [10] 2.88% [at 0.462 µM] | activity change, negative = cytotoxicity [11] 7.81% [at 0.462 µM] | activity change, negative = cytotoxicity [12] 0.655% [at 0.462 µM] | activity change, negative = cytotoxicity [13] 24.2% [at 0.462 µM] | activity change, negative = cytotoxicity [14] 11.3% [at 0.462 µM] | activity change, negative = cytotoxicity [15] 22.2% [at 0.462 µM]

O=C(OCc1ccccc1)c1ccccc1
inactive: max response [1] 0.848% | Potency [2] | Potency [17] | Potency [3] | Potency [4] | Potency [5] | Potency [6] | Potency [7] | Potency [8] | Potency [9] | Potency [10] | Potency [11] | Potency [12] | Potency [13] | Potency [14] | Potency [15] | Potency [16]

CNC(=O)c1c(I)c(NC(=O)CCCCC(=O)Nc2c(I)c(C(=O)O)c(I)c(C(=O)NC)c2I)c(I)c(C(=O)O)c1I
inactive: max response [1] -3.88% | Potency [2] | Potency [3] | Potency [4] | Potency [5] | Potency [6] | Potency [7] | Potency [8] | Potency [9] | Potency [10] | Potency [11] | Potency [12] | Potency [13] | Potency [14] | Potency [15] | Potency [16]

CCOc1ccc2nc(S(N)(=O)=O)sc2c1
inactive: outcome [1] | Potency [2] | Potency [17] | Potency [3] | Potency [4] | outcome [18] | Potency [6] | Potency [7] | Potency [8] | Potency [9] | Potency [10] | Potency [11] | Potency [12] | Potency [13] | Potency [14] | Potency [15]

CC1(C)S[C@@H]2[C@H](NC(=O)[C@H](N)c3ccc(O)cc3)C(=O)N2[C@H]1C(=O)O
inactive: outcome [1] | outcome [19] | outcome [18] | Potency [8] | Potency [9] | Potency [10] | Potency [11] | Potency [12] | Potency [13] | Potency [14] | Potency [15] | Potency [16]

CCC1C(=O)OCC1Cc1cncn1C (stereo not drawn)
inactive: max response [1] -5.1% | Potency [2] | Potency [3] | Potency [4] | Potency [5] | Potency [6] | Potency [7] | Potency [8] | Potency [9] | Potency [10] | Potency [11] | Potency [12] | Potency [13] | Potency [14] | Potency [15] | Potency [16]

O=C(/C=C/c1ccccc1)NCCO
inactive: max response [1] 3.14% | Potency [2] | Potency [3] | Potency [4] | Potency [5] | Potency [6] | Potency [7] | Potency [8] | Potency [9] | Potency [10] | Potency [11] | Potency [12] | Potency [13] | Potency [14] | Potency [15] | Potency [16]

CCCOC(=O)c1ccc(O)cc1
inactive: max response [1] 3.51% | Potency [2] | Potency [17] | Potency [3] | Potency [4] | Potency [5] | Potency [6] | Potency [7] | Potency [8] | Potency [9] | Potency [10] | Potency [11] | Potency [12] | Potency [13] | Potency [14] | Potency [15] | Potency [16]

Cc1ccc(O)c(-n2nc3ccccc3n2)c1
inactive: max response [1] 0.367% | Potency [2] | Potency [3] | Potency [4] | Potency [5] | Potency [6] | Potency [7] | Potency [10] | Potency [11] | Potency [12] | Potency [13] | Potency [15] | Potency [16]
active: Potency [14] 3.55 µM

O=c1[nH]c2ccccc2n1CCCN1CCN(C(c2ccccc2)c2ccccc2)CC1
inactive: max response [1] -21.6% | Potency [2] | Potency [17] | Potency [7] | Potency [11] | Potency [13]

CC(=O)c1ccc(OCC(=O)N2CCCCC2)cc1
inactive: outcome [1] | Potency [2] | Potency [3] | Potency [4] | outcome [18] | Potency [5] | Potency [6] | Potency [7] | Potency [8] | Potency [9] | Potency [10] | Potency [11] | Potency [12] | Potency [13] | Potency [14] | Potency [15] | Potency [16]

CN(C)c1ccc(N=NS(=O)(=O)O)cc1
active: Potency [3] 5.12 µM | Potency [4] 6.44 µM | Potency [6] 40.7 µM
inactive: max response [1] 2.87% | Potency [2] | Potency [7] | Potency [9] | Potency [10] | Potency [11] | Potency [12]

CCCCCCOc1ccccc1C(N)=O
inactive: max response [1] -8.29% | Potency [2] | Potency [3] | Potency [4] | Potency [7] | Potency [8] | Potency [9] | Potency [10] | Potency [11] | Potency [12] | Potency [13] | Potency [14] | Potency [15] | Potency [16]
